Source: PubChem BioAssay (EPA / NIEHS)
Active and inactive are the calls of the source. Rule for the calls: active = hit-call score of the fitted dose curve at least 0.9, where 1 is the maximum; inactive = score below 0.9.

Legend:
[1] = BSK_CASM3C_SRB: Viability Assessment in the BioMAP Diversity Plus: CASM3C Assay (AID 2283050); settings: primary human coronary artery smooth muscle cells;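 note: total protein by SRB staining as cytotoxicity measure in parallel cultures; cells exposed to compound for 24 h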
[2] = read-out: Thrombomodulin, THBD (gene 7056); experiment: BSK_CASM3C_Thrombomodulin: BioMAP Diversity Plus: CASM3C Assay for Thrombomodulin Biomarker Activity (AID 2283051); settings: primary human coronary artery smooth muscle cells; actives raise or lower the signal;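 note: thrombomodulin protein level measured by ELISA 24 h after dosing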
[3] = read-out: Tissue Factor, F3 (gene 2152); experiment: BSK_CASM3C_TissueFactor: BioMAP Diversity Plus: CASM3C Assay for Tissue Factor Biomarker Activity (AID 2283052); settings: primary human coronary artery smooth muscle cells; actives raise or lower the signal;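 note: cell surface tissue factor protein level read by ELISA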
[4] = read-out: Interferon-gamma inducible Protein 10 (IP10), CXCL10 (gene 3627); experiment: BSK_hDFCGF_IP10: BioMAP Diversity Plus: hDFCGF Assay for Interferon-gamma inducible Protein 10 (IP10) Biomarker Activity (AID 2283053); settings: primary human foreskin fibroblasts; actives raise or lower the signal
Procedure, shortened: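 Primary foreskin fibroblasts, human; 24 h compound exposure; IP-10 by ELISA; bidirectional fit vs DMSO.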

[5] = read-out: Urokinase-type plasminogen activator receptor (uPAR), PLAUR (gene 5329); experiment: BSK_CASM3C_uPAR: BioMAP Diversity Plus: CASM3C Assay for Urokinase-type plasminogen activator receptor (uPAR) Biomarker Activity (AID 2283054); settings: primary human coronary artery smooth muscle cells; actives raise or lower the signal;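 note: cell-surface uPAR protein level quantified by ELISA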
[6] = read-out: Vascular cell adhesion molecule 1 (VCAM1), VCAM1 (gene 7412); experiment: BSK_CASM3C_VCAM1: BioMAP Diversity Plus: CASM3C Assay for Vascular cell adhesion molecule 1 (VCAM1) Biomarker Activity (AID 2283055); settings: primary human coronary artery smooth muscle cells; actives raise or lower the signal;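 note: VCAM-1 protein level quantified by ELISA on the cells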
[7] = read-out: Epidermal growth factor receptor (EGFR), EGFR (gene 1956); experiment: BSK_hDFCGF_EGFR: BioMAP Diversity Plus: hDFCGF Assay for Epidermal growth factor receptor (EGFR) Biomarker Activity (AID 2283057); settings: primary human foreskin fibroblasts; actives raise or lower the signal
Procedure, shortened: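 hDFCGF system, primary human foreskin fibroblasts; compound 24 h; EGFR measured by ELISA; DMSO = negative control/baseline; bidirectional fitting.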

[8] = read-out: Interleukin-8 (IL8), CXCL8 (gene 3576); experiment: BSK_hDFCGF_IL8: BioMAP Diversity Plus: hDFCGF Assay for Interleukin-8 (IL8) Biomarker Activity (AID 2283058); settings: primary human foreskin fibroblasts; actives raise or lower the signal
Procedure, shortened: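 ELISA read-out of IL-8 from primary human foreskin fibroblast cultures taken 24 h after dosing; values are bidirectional fits relative to DMSO vehicle.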

[9] = BSK_hDFCGF_Proliferation: Cell Proliferation Assessment in the BioMAP Diversity Plus: hDFCGF Assay (AID 2283059); settings: primary human foreskin fibroblasts;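 note: curves fitted for both rise and fall of signal versus DMSO baseline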
Procedure, shortened: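 Sub-confluent human foreskin fibroblast cultures receive test chemical […]. Relative cell number is quantified by sulforhodamine B staining (0.1%, after 10% TCA fixation) at 560 nm, with bidirectional fitting referenced to DMSO.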

Measured: AC50

Oc1ccc(C(c2ccc(O)cc2)C(Cl)(Cl)Cl)cc1
inactive: [3] | [6]
active: [1] 20.9 µM | [2] 15.5 µM | [4] 23.8 µM | [5] 11.3 µM | [7] 13.3 µM | [8] 31.3 µM | [9] 13.5 µM

O=C(O)c1ccccc1
inactive: all assays above

C=CCOC(Cn1ccnc1)c1ccc(Cl)cc1Cl (stereo not drawn)
active: [4] 27 µM
inactive: all other assays above

CCCN(CCC)c1c([N+](=O)[O-])cc(C(F)(F)F)c(N)c1[N+](=O)[O-]
active: [2] 3.97 µM | [4] 31.3 µM | [9] 26.7 µM
inactive: all other assays above

COCCO
inactive: all assays above

CC(C)(C)[C@@H](O)[C@@H](Cc1ccc(Cl)cc1)n1cncn1
inactive: all assays above

CCOC(=O)C(C)Oc1ccc(Oc2nc3ccc(Cl)cc3o2)cc1 (stereo not drawn)
active: [9] 13.2 µM
inactive: all other assays above

COC(=O)c1ccccc1C(=O)O
active: [4] 31.5 µM
inactive: all other assays above

CN(C)C(=O)Nc1ccc(Cl)c(Cl)c1
inactive: all assays above

COC(=O)c1ccc(CNS(C)(=O)=O)cc1S(=O)(=O)NC(=O)Nc1nc(OC)cc(OC)n1
inactive: all assays above

CC(=O)S[C@@H]1CC2=CC(=O)CC[C@]2(C)[C@H]2CC[C@@]3(C)[C@@H](CC[C@@]34CCC(=O)O4)[C@H]12
active: [4] 29.9 µM | [6] 16.8 µM | [8] 30.6 µM | [9] 20 µM
inactive: all other assays above

S=C([S-])NCCNC(=S)[S-].[Mn+2]
active: [2] 27.1 µM | [4] 30.7 µM | [7] 0.149 µM | [9] 8.5 µM
inactive: all other assays above

O=C(c1ccccc1)C1CCCCC1
inactive: all assays above

COc1nc(C)nc(NC(=O)NS(=O)(=O)c2ccccc2OCCCl)n1
inactive: all assays above

COC(=O)c1ccc(I)cc1S(=O)(=O)NC(=O)Nc1nc(C)nc(OC)n1
inactive: all assays above

OB(O)O
inactive: all assays above

C#C[C@]1(O)CC[C@H]2[C@@H]3CCC4=CC(=O)CC[C@@H]4[C@H]3CC[C@@]21CC
inactive: all assays above

C[C@]12CC[C@@H]3c4ccc(O)cc4C[C@@H](CCCCCCCCCS(=O)CCCC(F)(F)C(F)(F)F)[C@H]3[C@@H]1CC[C@@H]2O (stereo partly drawn)
active: [9] 4.75 µM
inactive: all other assays above

CCCOC(=O)c1ccc(C(=O)OCCC)nc1
inactive: all assays above

N[C@@H](Cc1cc(I)c(Oc2ccc(O)c(I)c2)c(I)c1)C(=O)O
active: [9] 8.65 µM
inactive: all other assays above

CCNc1nc(N)nc(Cl)n1
inactive: all assays above

c1ccc(Nc2ccccc2)cc1
active: [7] 34.1 µM
inactive: all other assays above
